Results reported in PubChem BioAssay (EPA / NIEHS).
Activity calls are given as the source filed them. The calls were made as follows: active = hit-call score of the fitted dose curve at least 0.9, where 1 is the maximum; inactive = score below 0.9.

How the values were obtained:
Details in all cases: mRNA level, 48 h; actives raise or lower the signal
[1] = read-out: Forkhead box O3 (FOXO3), FOXO3 (gene 2309); experiment: LTEA_HepaRG_FOXO3: Life Technologies and Expression Analysis (LTEA) Assay for Forkhead box O3 (FOXO3) using HepaRG (AID 2283459)
Method in brief: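 Gene-expression endpoint: FOXO3 transcript level by qRT-PCR in HepaRG cultures treated 48 h with chemicals up to 100 uM (half-log, 0.5% DMSO vehicle).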

[2] = read-out: ABC Transporter (ABCB1), ABCB1 (gene 5243); experiment: LTEA_HepaRG_ABCB1: Life Technologies and Expression Analysis (LTEA) Assay for ABC Transporter (ABCB1) using HepaRG (AID 2283460)
Method in brief: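 Human liver HepaRG line treated 48 h with up to 100 uM compound (eight half-log points, 0.5% DMSO); ABCB1 mRNA change fitted bidirectionally against DMSO controls.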

[3] = read-out: growth arrest and DNA damage 45 (GADD45B), GADD45B (gene 4616); experiment: LTEA_HepaRG_GADD45B: Life Technologies and Expression Analysis (LTEA) Assay for growth arrest and DNA damage 45 (GADD45B) using HepaRG (AID 2283461)
Experimental: (§1) LTEA_HepaRG is a cell based, multiplexed-readout assay that uses HepaRG, a human liver cell line, with measurements taken at 48 hours after chemical dosing on a 96-well plate.LTEA_HepaRG_GADD45B is one of 102 assay component(s) measured in the LTEA HepaRG cell culture assay. It is a marker of Cell proliferation, survival, death.Data from the assay component LTEA_HepaRG_GADD45B was analyzed into 1 endpoint. This assay endpoint, LTEA_HepaRG_GADD45B, was analyzed with bidirectional fitting relative to DMSO as the negative control and baseline of activity. Using a type of inducible reporter, measures of mRNA induction for gain or loss-of-signal activity can be used to understand regulation of transcription factor activity. To generalize the intended target to other relatable targets, this assay endpoint is annotated to the mutagenicity response intended target family, where the subfamily is Cell proliferation, survival, death.
(§2) A total of 1060 chemcials from the ToxCast library were tested in eight-point concentration-response experiments. […] Fluidigm's 96.96 Dynamic ArrayTM (Fluidigm, Amsterdam, the Netherlands) technology was used for gene expression analyses by quantitative reverse transcription polymerase chain reaction (qRT-PCR, performed by Quintiles/Expression Analysis, Durham, NC)89. […]

[4] = read-out: ABC Transporter (ABCC3), ABCC3 (gene 8714); experiment: LTEA_HepaRG_ABCC3: Life Technologies and Expression Analysis (LTEA) Assay for ABC Transporter (ABCC3) using HepaRG (AID 2283462)
Experimental: as §1, with “plate.LTEA_HepaRG_ABCC3” for “plate.LTEA_HepaRG_GADD45B”, “NR mediated transport.Data” for “Cell proliferation, survival, death.Data”, “LTEA_HepaRG_ABCC3” for “LTEA_HepaRG_GADD45B”, “LTEA_HepaRG_ABCC3,” for “LTEA_HepaRG_GADD45B,”, “transporter” for “mutagenicity response”, “ABC transporter.” for “Cell proliferation, survival, death.”
as §2, with “experiments. Cell culture and cytotoxicity assays were conducted at Thermo Fisher Scientific's Custom Services facility (Madison, WI).” for “experiments.”

[5] = read-out: ABC Transporter (ABCB11), ABCB11 (gene 8647); experiment: LTEA_HepaRG_ABCB11: Life Technologies and Expression Analysis (LTEA) Assay for ABC Transporter (ABCB11) using HepaRG (AID 2283463)
Experimental: as §1, with “plate.LTEA_HepaRG_ABCB11” for “plate.LTEA_HepaRG_GADD45B”, “Steatosis/NR mediated transport.Data” for “Cell proliferation, survival, death.Data”, “LTEA_HepaRG_ABCB11” for “LTEA_HepaRG_GADD45B”, “LTEA_HepaRG_ABCB11,” for “LTEA_HepaRG_GADD45B,”, “transporter” for “mutagenicity response”, “ABC transporter.” for “Cell proliferation, survival, death.”
as §2, with “experiments. Cell culture and cytotoxicity assays were conducted at Thermo Fisher Scientific's Custom Services facility (Madison, WI).” for “experiments.”

[6] = read-out: ABC Transporter (ABCC2), ABCC2 (gene 1244); experiment: LTEA_HepaRG_ABCC2: Life Technologies and Expression Analysis (LTEA) Assay for ABC Transporter (ABCC2) using HepaRG (AID 2283464)
Method in brief: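 Gene expression of ABCC2 was determined by qRT-PCR in HepaRG cells exposed 48 h to chemicals (highest 100 uM, half-log dilutions). Activity was fitted in both directions relative to 0.5% DMSO vehicle.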

[7] = read-out: Broad substrate specificity ATP-binding cassette transporter ABCG2 (Homo sapiens) (UniProt Q9UNQ0); experiment: LTEA_HepaRG_ABCG2: Life Technologies and Expression Analysis (LTEA) Assay for ABC Transporter (ABCG2) using HepaRG (AID 2283465)
Method in brief: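 Gene expression of ABCG2 in HepaRG liver cells is quantified by qRT-PCR following 48 h exposure across an eight-point series topping at 100 uM. Values come from bidirectional fitting relative to DMSO vehicle.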

[8] = read-out: ATP-citrate lyase (ACLY), ACLY (gene 47); experiment: LTEA_HepaRG_ACLY: Life Technologies and Expression Analysis (LTEA) Assay for ATP-citrate lyase (ACLY) using HepaRG (AID 2283466)
Method in brief: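 ACLY expression changes in human HepaRG liver cells are quantified by qRT-PCR after 48 h exposure to test chemicals (maximum 100 uM, half-log steps). Values are fitted in both directions relative to 0.5% DMSO vehicle.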

[9] = read-out: Peroxisomal acyl-coenzyme A oxidase 1 (ACOX1) gene, ACOX1 (gene 51); experiment: LTEA_HepaRG_ACOX1: Life Technologies and Expression Analysis (LTEA) Assay for Peroxisomal acyl-coenzyme A oxidase 1 (ACOX1) gene using HepaRG (AID 2283467)
Method in brief: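 Human HepaRG hepatic cultures, 48 h treatment with test chemicals up to 100 uM. ACOX1 expression read by qRT-PCR relative to 0.5% DMSO vehicle.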

[10] = read-out: Alkaline Phosphatase, Placental (ALPP) gene, ALPP (gene 250); experiment: LTEA_HepaRG_ALPP: Life Technologies and Expression Analysis (LTEA) Assay for Alkaline Phosphatase, Placental (ALPP) gene using HepaRG (AID 2283468)
Method in brief: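 Expression of ALPP was quantified by qRT-PCR against three housekeeping genes in human HepaRG cultures treated for 48 h with an eight-point concentration series up to 100 uM. Activity in either direction was fitted relative to 0.5% DMSO.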

Measured: outcome

Sequence of Broad substrate specificity ATP-binding cassette transporter ABCG2 (Homo sapiens) (Q9UNQ0 whole entry, looked up): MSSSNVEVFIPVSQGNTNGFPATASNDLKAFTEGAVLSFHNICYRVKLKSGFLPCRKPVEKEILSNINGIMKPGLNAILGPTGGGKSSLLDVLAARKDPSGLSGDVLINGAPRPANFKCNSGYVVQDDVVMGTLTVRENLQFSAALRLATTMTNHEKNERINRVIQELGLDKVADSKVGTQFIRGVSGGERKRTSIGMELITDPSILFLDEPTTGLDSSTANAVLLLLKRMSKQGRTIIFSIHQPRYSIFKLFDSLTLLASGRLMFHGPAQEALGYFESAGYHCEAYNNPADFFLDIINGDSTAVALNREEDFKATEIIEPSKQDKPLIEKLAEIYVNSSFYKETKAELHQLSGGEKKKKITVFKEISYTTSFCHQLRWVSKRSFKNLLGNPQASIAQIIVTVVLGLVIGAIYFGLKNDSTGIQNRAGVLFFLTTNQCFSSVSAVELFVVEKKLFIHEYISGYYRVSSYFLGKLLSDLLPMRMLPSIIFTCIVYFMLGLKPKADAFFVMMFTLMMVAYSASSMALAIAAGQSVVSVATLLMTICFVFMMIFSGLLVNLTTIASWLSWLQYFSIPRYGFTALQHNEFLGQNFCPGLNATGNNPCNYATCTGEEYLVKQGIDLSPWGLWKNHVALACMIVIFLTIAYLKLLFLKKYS

O=C(O)c1ccc([N+](=O)[O-])cc1
inactive: [1] | [2] | [3] | [4] | [5] | [6] | [7] | [8] | [9] | [10]
